DT40 TDP1 no CPT: qHTS for Inhibitors of human tyrosyl-DNA phosphodiesterase 1 (TDP1): qHTS in cells in absence of CPT. Potency, µM (top dose mostly 46.2 µM), without a hit: at the highest dose activity change, negative = growth inhibition, most hits filed as inhibitors. DT40 Tdp1-/- hTDP1 cells, no CPT, ATP luminescence, 48 h. actives 15% (n = 420,000); note: potency is the fitted concentration of half-maximal effect; nearly all actives have a fitted effect of over 55% in size
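A cellular qHTS used chicken DT40 cells lacking endogenous Tdp1 but carrying stably transfected human TDP1. Compounds were applied without camptothecin, and cell growth kinetics were judged by ATP-dependent luminescence after ≥48 hr.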
HT1080-NT tox: qHTS for induction of synthetic lethality in tumor cells producing 2HG: qHTS for the HT-1080-NT fibrosarcoma cell line | HT-1080-NT fibrosarcoma viability, CellTiter-Glo ATP luminescence, 48 h | Potency, µM (series often up to 46.1 µM), for inactives: at the top dose activity, negative = less viability, hits mostly cytotoxic | actives 1.6% (n = 360,000);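 note: NT is the 2HG producing partner of a matched IDH1 knockdown line; potency is the fitted concentration of half-maximal effect; 0% = DMSO-treated cells and -100% = media-only wells without cells; nearly all actives have a fitted effect of over 55% in size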
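Compounds were tested in concentration-response format on HT-1080-NT cells for 48 hours at 37 degrees C. Cell viability came from CellTiter-Glo luminescence; curves were classified by r2, response magnitude and activity.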
TDP1 cell CPT: qHTS for Inhibitors of human tyrosyl-DNA phosphodiesterase 1 (TDP1): qHTS in cells in presence of CPT; chicken DT40 Tdp1-/-;hTDP1 cells + 20 nM CPT, ATP luminescence, 48 h; Potency, µM (top dose mostly 46.2 µM), for inactives: top-dose activity change, negative = growth inhibition, actives largely listed as inhibitors; actives 12% (n = 420,000); AID 686979, 2013; note: potency is the fitted concentration of half-maximal effect; nearly all actives have a fitted effect of over 55% in size
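Cell growth measured by CellTiter-Glo luminescence after a minimum 48 h, 37 C compound exposure with 20 nM CPT in Tdp1-knockout DT40 cells stably expressing hTDP1, seeded 400/well; qHTS titration format.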
IL1B secr inh: qHTS for Inhibitors of Inflammasome Signaling: IL-1-beta AlphaLISA Primary Screen. THP-1 LPS/ATP IL-1B secretion, AlphaLISA, 16 h; active compounds read low. activity change, % at 57.5 µM. actives 4.7% (n = 360,000); in the data active = activity change below about -50%; inconclusive = mostly about -30% to -49%
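Secreted IL-1B measured by AlphaLISA bead assay after 16 h compound exposure of THP-1 cells; compounds (final up to 57.5 uM) added 1 h before LPS (250 ng/mL) and ATP (1.25 mM) stimulation; lower signal means less secretion.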
HT1080 IDH1KD tx: qHTS for induction of synthetic lethality in tumor cells producing 2HG: qHTS for the HT-1080-IDH1KD cell line; Potency, µM (highest dose often 46.1 µM), for the others: at the top dose activity, negative = toxicity, most hits filed as cytotoxic; HT-1080 IDH1 knockdown viability, ATP luminescence, 48 h; AID 686971, 2013; actives 2% (n = 360,000);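 note: potency is the fitted concentration of half-maximal effect; 0% = DMSO wells and -100% = cell-free medium wells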
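Assay cells: HT-1080 with IDH1 knockdown, 750 per well, RPMI/5% FBS. Exposure: 48 h at 37 °C following 2 h pre-incubation. Read: CellTiter-Glo luminescence; fitted concentration-response, curve class assigned.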
* = called active by the depositor. Hits are enriched below; roughly 19% of the tested compounds scored in any of these assays. Unless noted, calls come from the whole dose curve; as a rule, active = well fitted curve in the direction sought with a large enough effect; inconclusive = small, poorly fitted or top-dose-only effect, or another doubt; inactive = no such curve, though single readings can be large; an effect the other way counts as inactive or inconclusive. Unless noted, % is set by controls: 0 for no effect and ±100 for the full control effect.

Cc1c(C(=O)Nc2cccc(F)c2)cnn1-c1ccccc1 was read as DT40 TDP1 no CPT 14.6µM*, HT1080-NT tox -1.0%, TDP1 cell CPT 18.4µM*, IL1B secr inh -22.6 and HT1080 IDH1KD tx -19.7%.
Screening COc1cccc(CNC(=O)c2ccc(-c3nc(CS(=O)(=O)c4ccccc4)c(C)o3)cc2)c1 returned DT40 TDP1 no CPT 23.1µM* and TDP1 cell CPT inconclusive.
Screening CN1CCc2c(sc(NC(=O)c3ccc(S(=O)(=O)N4CCCC4)cc3)c2C(N)=O)C1 returned DT40 TDP1 no CPT 16.4µM*, HT1080-NT tox 18.5%, TDP1 cell CPT inconclusive, IL1B secr inh 0.0 and HT1080 IDH1KD tx 24.5%.
Screening CC(O)[C@@H]1NC(=O)[C@H](Cc2ccccc2)NC(=O)[C@H](C(C)O)NC(=O)[C@H](CCCCN)NC(=O)[C@H](Cc2c[nH]c3ccccc23)NC(=O)[C@H](Cc2ccccc2)NC(=O)[C@H](Cc2ccccc2)NC(=O)[C@H](CC(N)=O)NC(=O)[C@H](CCCCN)NC(=O)[C@@H](NC(=O)CNC(=O)[C@H](C)N)CSSC[C@@H](C(=O)O)NC(=O)[C@H](CO)NC1=O (stereo not given in full) returned DT40 TDP1 no CPT -13.0% and TDP1 cell CPT -6.8%.
For Cn1c(Cl)c(/C=N/OC(=O)c2ccccc2Cl)c2ccccc21 the results were DT40 TDP1 no CPT inconclusive, HT1080-NT tox -2.5%, TDP1 cell CPT -21.9%, IL1B secr inh -6.7 and HT1080 IDH1KD tx -2.8%.
COc1ccccc1NC(=O)c1cc2cc(Br)ccc2cc1O was read as DT40 TDP1 no CPT 3.66µM*, HT1080-NT tox inconclusive, TDP1 cell CPT 6.51µM*, IL1B secr inh inconclusive and HT1080 IDH1KD tx inconclusive.
`CC(NC(=O)CCn1nc(-c2ccc(Cl)cc2)ccc1=O)c1ccccc1` (stereo not given) gave DT40 TDP1 no CPT 5.0%, HT1080-NT tox 3.5%, TDP1 cell CPT -16.5%, IL1B secr inh 14.0 and HT1080 IDH1KD tx 3.0%.
Screening C=C1C=C(C)n2ncc(C(=O)Nc3ccc(C)cn3)c2N1 returned DT40 TDP1 no CPT inconclusive, HT1080-NT tox 15.8%, TDP1 cell CPT -19.8% and HT1080 IDH1KD tx 17.8%.
For CC(C)CNC(=O)C1(C)CCCN1C(=O)c1cccnc1Oc1ccccc1 (stereo not given) the results were DT40 TDP1 no CPT -8.4%, HT1080-NT tox 0.6%, TDP1 cell CPT -6.4%, IL1B secr inh -6.3 and HT1080 IDH1KD tx 23.2%.
Screening O=C(c1ccc(CS(=O)Cc2ccccc2Cl)o1)N1CCN(c2ccccn2)CC1 (stereo not given) returned DT40 TDP1 no CPT 16.4µM*, HT1080-NT tox -11.8%, TDP1 cell CPT inconclusive, IL1B secr inh 41.7 and HT1080 IDH1KD tx -0.6%.
For Cc1ccc(Cc2c(-c3ccc(Cl)cc3)nc3c(C)cc(Br)cn23)cc1 the results were DT40 TDP1 no CPT 16.4µM*, HT1080-NT tox inconclusive, TDP1 cell CPT 23.1µM*, IL1B secr inh 81.4 and HT1080 IDH1KD tx 16.4µM*.
Screening CC(C)(C)CC(C)(C)N=C1Nc2ccccc2NC12C[C@H]1CCC(=O)N3CC[C@@H](C2)[C@@H]13 (stereo not given in full) returned DT40 TDP1 no CPT inconclusive, HT1080-NT tox 4.2%, TDP1 cell CPT inconclusive, IL1B secr inh 23.2 and HT1080 IDH1KD tx 4.7%.
CC(C)n1nc(C(=O)Nc2cccc(S(=O)(=O)N3CCCCC3)c2)c2ccccc2c1=O was read as DT40 TDP1 no CPT -28.2%, HT1080-NT tox -18.6%, TDP1 cell CPT 13µM*, IL1B secr inh 0.0 and HT1080 IDH1KD tx -14.4%.
For CCC(C)NCCOc1ccc(C(C)(C)c2ccccc2)cc1 (stereo not given) the results were DT40 TDP1 no CPT 16.4µM*, HT1080-NT tox 18.4µM*, TDP1 cell CPT inconclusive, IL1B secr inh -66.2* and HT1080 IDH1KD tx inconclusive.
`COC(CNS(=O)(=O)c1ccc(Cl)cc1)c1ccccc1` (stereo not given) gave DT40 TDP1 no CPT -5.4%, HT1080-NT tox 7.2%, TDP1 cell CPT 11.4%, IL1B secr inh -8.7 and HT1080 IDH1KD tx 8.1%.

Compound activity from PubChem.
